{"source": "PubChem BioAssay AID1947", "about": "(The Scripps Research Institute Molecular Screening Center, 2009)", "note": "In all, about 300,000 compounds went through this assay and about 990 (0.33%) were called active. This excerpt belongs to a sample that is enriched for actives. A number with no mark means an inactive call.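 Rule for the calls: active = inhibition above the screen mean inhibition plus 3 SD, computed separately per campaign (cut at about 18% in these data); inactive = the rest.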"}
{"tested_on": "Fam108B (ABHD17B) serine hydrolase [Mus musculus]", "test": "inhibition of Fam108B (ABHD17B) hydrolase – biochemical, fluorescence polarization, counter-screen for RBBP9 inhibitor project, primary screen (AID 1947);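 note: inhibitors lower polarization as less probe binds the enzyme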", "conditions": "recombinant Fam108B, FP-Rh probe fluorescence polarization; at 9.51 µM; hits give high values"}
{"smiles": "O=C(CCCn1c(SCC(=O)c2ccccc2)nc2ccccc2c1=O)NCC1CCCO1", "note": "(stereo not given)", "inhibition": "-0.5%"}
{"smiles": "Cc1ccc(-n2c(C)nnc2SCC(=O)NC2CC2)cc1", "inhibition": "2.72%"}
{"smiles": "Cc1cc(-c2csc(N)n2)c(C)n1Cc1ccccc1", "inhibition": "1%"}
{"smiles": "Cc1ccc(-c2nc3c(cnn3-c3ccccc3)c(=O)o2)cc1", "inhibition": "22.6% (active)"}
{"smiles": "O=C(NN=C1CCC(=NNC(=O)c2cccnc2)CC1)c1cccnc1", "inhibition": "-0.8%"}
{"smiles": "COc1ccccc1CN1CCNC(=O)C1CC(=O)N(C)CC1CCOCC1", "note": "(stereo not given)", "inhibition": "1.34%"}
{"smiles": "CCOC(=O)c1c(N)sc(C(C)=O)c1C", "inhibition": "2.44%"}
{"smiles": "COc1ccc2nc(SCc3ccccc3)nc(C)c2c1", "inhibition": "-2.64%"}
{"smiles": "Cc1cc(C)cc(C(=O)NC2C(=O)N3C(C(=O)O)=C(CSc4nnc(C)s4)CSC23)c1", "note": "(stereo not given)", "inhibition": "0.52%"}
{"smiles": "COc1ccc(NS(=O)(=O)c2cc(C(=O)Nc3ccccc3C(=O)O)ccc2C)cc1", "inhibition": "-3.09%"}
{"smiles": "O=C(O)c1cccc(N2C(=O)Nc3ccccc3N2O)c1", "inhibition": "0.58%"}
{"smiles": "C=CCCC(=O)Nc1nc(C)c(-c2csc(Nc3ccc(Cl)cc3)n2)s1", "inhibition": "-6.01%"}
{"smiles": "CC(=O)NC1=NN(C(C)=O)C(C)(c2ccc(Cl)s2)S1", "note": "(stereo not given)", "inhibition": "-2.49%"}
{"smiles": "Cc1ccc([C@@H]2CC=C(C(=O)O)[C@H](c3cccc(Cl)c3)N2S(=O)(=O)c2ccc(C)cc2)cc1", "inhibition": "-3.66%"}
{"smiles": "CCOC(=O)c1c(CC(C)C)csc1/N=C/C1=C(O)CCCC1=O", "inhibition": "-3.29%"}
{"smiles": "Cc1cc(C)cc(OCC(=O)NC(C)c2ccccc2)c1", "note": "(stereo not given)", "inhibition": "-2.91%"}
{"smiles": "COc1ccc2nc(NC(=O)c3ccc(Br)s3)sc2c1", "inhibition": "-2.97%"}
{"smiles": "COc1cccc(C2Nc3cccc4cccc(c34)N2)c1", "inhibition": "23% (active)"}
{"smiles": "Oc1oc(-c2ccccc2Br)nc1/C=N/c1ccccn1", "inhibition": "25.5% (active)"}
{"smiles": "CCCCC(=O)Nc1nc(C)c(-c2csc(Nc3ccc(Cl)cc3)n2)s1", "inhibition": "20.4% (active)"}
{"smiles": "CC[C@H]1OC(=O)[C@H](C)[C@@H](O[C@H]2C[C@@](C)(OC)[C@@H](O)[C@H](C)O2)[C@H](C)[C@@H](O[C@@H]2O[C@H](C)C[C@H](N(C)C)[C@H]2O)[C@](C)(O)C[C@@H](C)[C@@H]2N[C@@H](COCCOC)O[C@H]([C@H]2C)[C@]1(C)O", "inhibition": "-4.04%"}
{"smiles": "O=C(CCn1c(SCC(=O)c2ccccc2)nc2ccccc2c1=O)NCc1ccc(F)cc1", "inhibition": "27.5% (active)"}
{"smiles": "COc1cccc(C(=O)N2CCC(n3nccc3NC(=O)C3CCOC3)CC2)c1", "note": "(stereo not given)", "inhibition": "5.08%"}
{"smiles": "CC[N+](C)(CC)CCC[n+]1c(-c2ccccc2)c2cc(N)ccc2c2ccc(N)cc21", "inhibition": "74.1% (active)"}
{"smiles": "NS(=O)(=O)c1ccc(CCNC(=O)c2nc(CS(=O)(=O)c3ccc(Cl)cc3)no2)cc1", "inhibition": "1.62%"}
